For 15 compounds, growth results are on record in PubChem BioAssay (NCI).

“And” between values parts separate entries of the source, which are not always exact repeats. Equal entries are not always repeated. About 83,000 compounds went through this panel and 20% of them were active in at least one assay; those are over-represented in the sample as a whole.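 In brief: 96-well plates, 48 h treatment, single concentration, percent growth endpoint.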 Values without a mark were called inactive. The source made the active and inactive calls. Rule for the calls: active = growth percent below 10; inactive = the rest.

Test systems include DU-145 prostate; K-562 leukemia; MALME-3M melanoma; MDA-MB-231 breast; RXF 393 renal; SF-268 CNS; SF-295 CNS; SF-539 CNS; UACC-257 melanoma; M14 melanoma.
Assay in all cases: NCI-60 one-dose screen, 48 h (100 = growth as untreated, 0 = no growth, -100 = all killed)
Common to all, as to settings: 10 µM unless noted

Regarding `CN1CCN(C(=O)OCc2nc3c(N4CCOCC4)nc(Cl)nc3n2C)CC1`, the growth in the test with DU-145 prostate was 1.69% (active); in the test on K-562 leukemia, -11% (active); in the test on MALME-3M melanoma, -65.3% (active); in the test with MDA-MB-231 breast, -77.5% (active); with RXF 393 renal, -94.9% (active); in the test on SF-268 CNS, 1.11% (active). For the same compound, the growth with SF-295 CNS is 73.4%; in the test on SF-539 CNS, -99% (active); with UACC-257 melanoma it was -64.7% (active); in the test on M14 melanoma, -77.4% (active).

In the case of `COc1cc(-c2[nH]ncc2Nc2ccc(Cl)cc2)cc(OC)c1OC`, the growth with DU-145 prostate was 102%; in the test with K-562 leukemia, 47.2%; in the test on MALME-3M melanoma, 69.4%; in the test with MDA-MB-231 breast it was 62.6%; in the test with RXF 393 renal, 89.4%; in the test on SF-268 CNS it was 84.5%. The growth with SF-295 CNS was 42.7%; in the test on SF-539 CNS, 70.1%; in the test on UACC-257 melanoma, 64.6%; in the test on M14 melanoma, 71.3%.

In the case of `Nc1ncc(-c2ccc3ncnc(N4CCc5ccc(Cl)cc54)c3c2)cc1C(F)(F)F`, the growth in the test on DU-145 prostate was 17.6%; in the test on K-562 leukemia, 30.5%; with MALME-3M melanoma, -0.57% (active); in the test with MDA-MB-231 breast, 21.8%; in the test with RXF 393 renal, -38.8% (active); in the test with SF-268 CNS, 22.4%. In addition, the growth was 19.3% in the test with SF-295 CNS, 2.93% (active) in the test on SF-539 CNS, 29.3% in the test on UACC-257 melanoma and 26.7% in the test with M14 melanoma.

Take `CN1CCN(CCNC(=O)c2cccc(CN3c4cccc5c4C(=Cc4cccnc43)N(C)C5=O)c2)CC1`: the growth in the test on DU-145 prostate is 68.1%; in the test with K-562 leukemia, 30%; in the test with MALME-3M melanoma, 49.3%; with MDA-MB-231 breast, 31.7%; in the test on RXF 393 renal it was 26.6%; with SF-268 CNS it was 59.3%. Also, the growth in the test with SF-295 CNS was 42.5%; with SF-539 CNS it was 33.5%; in the test on UACC-257 melanoma it was 50%; with M14 melanoma, 45.4%.

For `CCCCC1=C(Br)C(=O)c2nc(C)ccc2C1=O`, the growth was 101% in the test with DU-145 prostate; 34% in the test on K-562 leukemia; 83.6% in the test on MALME-3M melanoma; 80.9% with MDA-MB-231 breast; 90.4% with RXF 393 renal; 92.8% in the test on SF-268 CNS. The growth in the test with SF-295 CNS is 103%; with SF-539 CNS it was 92.6%; in the test with UACC-257 melanoma, 94%; with M14 melanoma, 96%.

For the compound `COc1ccc(/C=N/NC(=O)CN2CCN(c3cc4c(cc3F)c(=O)c(C(=O)O)cn4C3CC3)CC2)cc1O`, the growth is 102% with DU-145 prostate; 86.2% in the test on K-562 leukemia; 109% in the test with MALME-3M melanoma; 92.8% in the test on MDA-MB-231 breast; 103% in the test with RXF 393 renal; 87.7% in the test on SF-268 CNS. Moreover, the growth was 104% with SF-295 CNS, 101% with SF-539 CNS, 89.5% with UACC-257 melanoma and 101% in the test on M14 melanoma.

Turning to `CCCCSc1ccc2nc(-c3ccc(OCCCN=C(N)N)cc3)cn2c1`, the growth with DU-145 prostate was 73.4%; with K-562 leukemia it was 32.9%; with MALME-3M melanoma, 23.2%; with MDA-MB-231 breast, 51.2%; in the test on RXF 393 renal it was 45.6%; in the test on SF-268 CNS, 50.9%. The growth in the test with SF-295 CNS was 52.7%; in the test on SF-539 CNS it was 9.52% (active); with UACC-257 melanoma, 85.7%; in the test on M14 melanoma, 72.5%.

For the compound `CN(C)CC1(C)Cc2ccsc2C1O` (stereo not given), the growth in the test on DU-145 prostate was 116% and 97.1%; in the test on K-562 leukemia it was 104% and 92.8%; in the test on MALME-3M melanoma, 98.8%; in the test with MDA-MB-231 breast, 113% and 111%; with RXF 393 renal it was 108% and 109%; with SF-268 CNS, 113% and 102%. Besides, the growth was 121% and 115% in the test with SF-295 CNS; 93.4% and 105% in the test on SF-539 CNS; 108% and 110% in the test on UACC-257 melanoma; 111% and 108% with M14 melanoma.

Take `CS(=O)(=O)Nc1cc(-c2ccc3ncnc(Nc4ccc(F)c(Cl)c4)c3c2)cnc1Cl`: the growth in the test with DU-145 prostate is 16.3%; in the test with K-562 leukemia it was 18.7%; in the test with MALME-3M melanoma, -15.5% (active); with MDA-MB-231 breast, 5.12% (active); in the test with RXF 393 renal, -34.2% (active); in the test with SF-268 CNS it was 12.3%. Moreover, the growth is -17.5% (active) with SF-295 CNS, 6.35% (active) with SF-539 CNS, 4.62% (active) with UACC-257 melanoma and 5.92% (active) in the test with M14 melanoma.

As to `CN(C)CCCn1c2nc(=O)[nH]c(=O)c-2nc2cc(Cl)c(Cl)cc21`, the growth with DU-145 prostate is 115%; with K-562 leukemia, 47.9%; with MALME-3M melanoma it was 106%; with MDA-MB-231 breast, 98.6%; in the test with RXF 393 renal, 111%; with SF-268 CNS, 108%. Moreover, the growth in the test on SF-295 CNS was 99.3%; in the test with SF-539 CNS, 105%; in the test on UACC-257 melanoma it was 41.7%; in the test on M14 melanoma it was 51.1%.

Regarding `CC(=O)Nc1c(I)c(NC(C)=O)c(I)c(C(=O)O)c1I`, the growth with DU-145 prostate is 115% and 142%; in the test on K-562 leukemia, 69.4%; in the test on MALME-3M melanoma, 93.7% and 84.5%; in the test on MDA-MB-231 breast it was 105% and 117%; in the test with RXF 393 renal it was 113% and 25.5%; with SF-268 CNS, 107% and 120%. Besides, the growth was 90.4% and 104% in the test with SF-295 CNS; 99.3% and 99.7% in the test on SF-539 CNS; 105% with UACC-257 melanoma; 95.9% and 104% in the test with M14 melanoma.

Consider `COc1ccc(-c2[nH]c3ccccc3c2-c2ccc(OC)cc2)cc1`, for which the growth is -30.6% (active) in the test with DU-145 prostate; 3.69% (active) in the test on K-562 leukemia; 73.3% in the test with MALME-3M melanoma; 52.6% with MDA-MB-231 breast; 51.9% with RXF 393 renal; 61.4% in the test on SF-268 CNS. For the same compound, the growth in the test on SF-295 CNS is 50.2%; in the test with SF-539 CNS, 45.3%; in the test on UACC-257 melanoma it was 72%; with M14 melanoma, 34.9%.

On to `N#C/C(=C\c1ccc(Br)cc1)n1nnc2c(F)cccc21`, for which the growth in the test with DU-145 prostate is 5.36% (active); in the test on K-562 leukemia, 12%; in the test with MALME-3M melanoma it was -2.35% (active); in the test on MDA-MB-231 breast, -10.6% (active); in the test with RXF 393 renal, -57.9% (active); in the test on SF-268 CNS, 20.3%. Besides, the growth with SF-295 CNS was 24.7%; in the test with SF-539 CNS, -7.82% (active); with UACC-257 melanoma it was -10.7% (active); in the test on M14 melanoma it was 2.49% (active).

As for `Cc1ccc(Cc2cnc(NC(=O)c3cc(C)oc3C)s2)cc1`, the growth was 75.6% in the test with DU-145 prostate; 29.5% in the test with K-562 leukemia; 85.2% in the test on MALME-3M melanoma; 79.6% in the test on MDA-MB-231 breast; 58.7% with RXF 393 renal; 67.8% in the test with SF-268 CNS. Further, the growth was 66.6% in the test with SF-295 CNS, 76.8% in the test on SF-539 CNS, 94.2% in the test on UACC-257 melanoma and 70.8% in the test on M14 melanoma.

Turning to `Nc1c(C(=O)Nc2ccncc2)sc2nc3c(cc12)CCCCCCCC3`, the growth in the test on DU-145 prostate is -75.5% (active); in the test with K-562 leukemia it was -52% (active); in the test with MALME-3M melanoma, -84.6% (active); in the test with MDA-MB-231 breast, -72.7% (active); in the test with RXF 393 renal, -80.6% (active); in the test on SF-268 CNS, -62.4% (active). Besides, the growth was -77% (active) with SF-295 CNS, -91.7% (active) in the test on SF-539 CNS, -75.7% (active) in the test with UACC-257 melanoma and -80.1% (active) in the test with M14 melanoma.
